Compounds without any hit were thinned out: in the full panel of roughly 83,000, 20% have a hit.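 In brief: 96-well plates, 48 h treatment, single concentration, percent growth endpoint.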 Calls of active or inactive are those of the source. How the source made its calls: active means growth percent below 10; inactive means the rest.

This assay concerns HL-60(TB) leukemia. In words: NCI-60 one-dose screen, 48 h (100 = growth as untreated, 0 = no growth, -100 = all killed). The following applies: 10 µM unless noted.
With `CN1CCN(c2ccc3c(c2)nc(NNC(=O)c2cnccn2)c2cccn23)CC1`, the growth is -9.26% (active).
The figure for `CN(C)c1nc(N)c(N=O)c(N)n1` is 106% (inactive); for `CCN(CC)CCCCNc1c2ccccc2[n+](C)c2c1[nH]c1ccccc12` it is 22.7% (inactive).
The value for `CC1=C[C@H]2c3c(c(O)c(O)c4oc5c(C)cccc5c(=O)c34)[C@H](c3cc(O)c(O)c4oc5c(C)cccc5c(=O)c34)[C@H]2C(C)(C)C1` was -14.5% (active); that for `CCN1C(=S)N(c2ccccc2)C2C1NN=c1s/c(=C3\C(=O)N(C(C)C)c4ccccc43)c(=O)n12` (configuration not stated) was 96.6% (inactive).
The value for `Cc1ccc(-c2cc3c(SCC(=O)Nc4cc(C(F)(F)F)ccc4Cl)nccn3n2)cc1` was 12.6% (inactive); that for `Cn1cc(-c2nc(-c3c[nH]c4ccncc34)cs2)c2cc(F)ccc21` was -55.3% (active).
Take `COc1ccc2[nH]c(-c3ccccc3)c(/C=C(\C#N)S(=O)(=O)c3ccccc3)c2c1`: the growth is 1.53% (active).
The figure for `CC(C)CCNCC(O)Cn1c2ccccc2c2ccccc21` (configuration not stated) is -14.8% (active); for `COc1ccc2c(CCCCC(c3ccccc3)c3ccccc3)c3[n+](cc2c1OC)CCc1cc2c(cc1-3)OCO2` it is -35.5% (active); for `Cc1ccc(C)c2c1CCC2C(C)C` (configuration not stated) it is 108% (inactive).
As for `NCCCNc1nc2ccccc2c2c(=O)c3cc(C(F)(F)F)ccc3sc12`, the growth is -23% (active).
Regarding `O=C(c1ccccc1)C(Sc1ccccc1)c1ccccc1` (configuration not stated), the growth was 84.1% (inactive).
On to `COc1ccc(C=C2c3ccccc3-c3ccccc32)cc1`, for which the growth is 23.6% (inactive).
With `Cc1cc2nc3ccc(N=Nc4ccc(N(C)C)cc4)cc3n(-c3ccccc3)c-2cc1=N`, the growth is -2.79% (active).
With `COc1ccc(Nc2ncccc2NC(=O)c2cn(Cc3cccc(Oc4ccccc4)c3)nn2)cc1`, the growth was 95.9% (inactive).
For `C[C@H]1C(=O)N2c3ccccc3[C@@]3(O)C[C@@H](n4cnc5ccccc5c4=O)C(=O)N1[C@@H]23`, the growth is 64.6% (inactive).
The value for `Cc1ccc(-c2nc(N3CCCNCC3)c3oc(-c4ccc(C)cc4)nc3n2)cc1` was -69.3% (active); that for `O=C1CCC/C=C\C[C@H]2C=C(Cl)C(=O)/C2=C/C[C@H](CCCCC(F)(F)F)OC(=O)CCC/C=C\C[C@H]2C=C(Cl)C(=O)/C2=C/C[C@H](CCCCC(F)(F)F)O1` was -16.5% [7.5 µM] (active); that for `CCCCCCCCCCCCCCCCCCOc1ccccc1CC(=O)OCC[N+](C)(C)C` was -38% (active).
The value for `COc1cccc(/C=C2\CCc3ccccc3C2=O)c1` was 63.2% (inactive); that for `CNC(=O)c1cc(Oc2ccc(NC(=O)Nc3ccc(Cl)c(C(F)(F)F)c3)c(F)c2)ccn1` was -17.4% (active).
The value for `O=[N+]([O-])c1ccc(C(c2ccccc2)c2ccccc2)cc1` was 79.3% (inactive); that for `COc1ccccc1/C=C(/C(=O)c1ccccc1)c1ccccc1` was 71.8% (inactive).
Regarding `COc1ccc([N+](=O)[O-])c(/C=C/C(=O)c2ccccn2)c1`, the growth was 88.9% (inactive).
For the molecule `CC(C)C1=C[C@@]23CC[C@@H]4[C@](C)(CCC[C@@]4(C)C(=O)N4CCCNCC4)[C@H]2C[C@@H]1[C@H]1C(=O)CCC(=O)[C@H]13`, the growth was 100% (inactive).
For the molecule `N#Cc1c(N)n2c(nc1=Nc1ccc([N+](=O)[O-])cc1)sc1cc(Cl)ccc12`, the growth was 117% (inactive).
The figure for `Cc1[nH]cnc1/C=C1\SC(N2CCCCC2)=NC1=O` is 96.4% (inactive); for `Nc1n[nH]c2cccc(C#Cc3cccc(NC(=O)c4cc(F)cc(C(F)(F)F)c4)c3)c12` it is 37.7% (inactive); for `O=c1ncc(-c2ccc(C(F)(F)F)cc2)c(NC2CCCCCC2)[nH]1` it is 23.3% (inactive).
For the molecule `Cc1nn(CCO)c(C)c1N=[N+]([O-])c1c(C)nn(CCO)c1C`, the growth was -45.8% (active).
`Cn1cc(-c2ccc3nc(-c4ccc(CC(=O)Nc5cc(C(C)(C)C)no5)cc4)cnc3c2)cn1`: the growth is 18.5% [30 µM] (inactive).
The figure for `CN1CCN(CC(=O)Nc2nc3c(s2)Nc2cc(Cl)c(Cl)cc2NC3=O)CC1` is 81.9% (inactive); for `Nc1nn2cc(-c3ccc(Cl)s3)nc2c2ccccc12` it is 54.7% (inactive).
The value for `CC[C@H](Nc1ncnc2nc[nH]c12)c1nc2cccc(CC(=O)c3ccc(C(=O)NO)cc3)c2c(=O)n1-c1ccccc1` was 75.5% (inactive); that for `CN1CCCc2cc(/C=C3\SC(=S)N(C(Cc4ccc(O)cc4)C(=O)O)C3=O)ccc21` (configuration not stated) was 99.9% (inactive); that for `CCCCCCCCCCCCCCCCS(=O)(=O)Nc1cc(C(=O)NN)cc(C(=O)NN)c1` was 35.8% (inactive).

Source of the values: PubChem BioAssay (NCI).
